According to the supplement of paper PMC10849652:
The full data set covers some 8,800 targets. This sample favours those with a hit. About 0.5% of all pairs of compound and target were hits.

What was measured:
Assay in all cases: log2 fold change, soluble protein after heating vs DMSO (PISA); higher = thermal stabilisation; K562 lysate, 10 uM; active = over 0.2 and 3.5 SD of the protein, either way, in both replicates (recomputed)
[1] = compound: COc1cc(Nc2ncc3c(n2)-c2ccc(Cl)cc2C(c2c(F)cccc2OC)=NC3)ccc1C(=O)O [alisertib]
Method in brief: (§1)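 To prepare the extract, K562 pellets were dounce-homogenised in PBS pH 7.4 with 1 mM MgCl2, giving crude material at 1 mg/mL protein. This was treated with 10 μM compound for 30 min, then heated in aliquots for 3 min over 48°C-58°C before pooling and addition of NP-40 to 0.5% at 4°C. Centrifugation at 21,000xg for 90 min left soluble protein in the supernatant, which TMTpro 16plex LC-MS/MS quantified with equalised channel sums. Results are log-two fold changes in thermal stability compared with solvent controls, from duplicates.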

[2] = compound: COc1cc2ncnc(Nc3ccc(F)c(Cl)c3)c2cc1OCCCN1CCOCC1 [gefitinib]
Method in brief: as §1

[3] = compound: CN1CCc2c(c3ccccc3n2Cc2ccc(C(=O)NO)cc2)C1 [Tubastatin A]
Method in brief: as §1

[4] = compound: CNC(=O)C1=CC=CC=C1NC2=NC(=NC=C2Cl)NC3=C(C=C(C=C3)N4CCOCC4)OC
Method in brief: as §1

[5] = compound: CNC(=O)c1ccc(Nc2ncc(C(F)(F)F)c(NCc3nccnc3N(C)S(C)(=O)=O)n2)cc1 [defactinib]
Method in brief: as §1

[6] = compound: CNc1nc(-c2ccc3c(N)n[nH]c3c2)cc(N2C[C@@H](C(=O)NC3CCCCC3)CC[C@H]2C)n1
Method in brief: as §1

[7] = compound: COC(=O)N[C@@H](C)CNc1nccc(-c2cn(C(C)C)nc2-c2cc(Cl)cc(NS(C)(=O)=O)c2F)n1 [encorafenib]
Method in brief: as §1

[8] = compound: COC(=O)[C@H](CCSC)NC(=O)C1=C(C=C(C=C1)NC[C@H](CS)N)C2=CC=CC=C2
Method in brief: as §1

[9] = compound: CN1CC[C@H](c2c(O)cc(O)c3c(=O)cc(-c4ccccc4Cl)oc23)[C@H](O)C1 [alvocidib]
Method in brief: as §1

[10] = compound: COc1cc2nc(-c3cc(F)ccc3O)nc(N[C@@H]3CNC[C@H]3C(C)(C)O)c2cc1OC
Method in brief: as §1

Measured: log2 fold change

RFNG (UniProt Q9Y644)
Sequence of UniProt Q9Y644 (Q9Y644 whole entry, looked up): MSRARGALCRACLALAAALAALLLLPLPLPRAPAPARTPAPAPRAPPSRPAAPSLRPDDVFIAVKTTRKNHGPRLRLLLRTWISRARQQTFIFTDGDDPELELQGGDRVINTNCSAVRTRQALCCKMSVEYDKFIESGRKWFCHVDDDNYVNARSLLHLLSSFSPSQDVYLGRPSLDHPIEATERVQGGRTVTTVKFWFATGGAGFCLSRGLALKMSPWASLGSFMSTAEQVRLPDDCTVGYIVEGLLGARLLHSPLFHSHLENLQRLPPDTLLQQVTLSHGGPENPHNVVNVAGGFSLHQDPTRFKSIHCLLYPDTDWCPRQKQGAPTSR
inactive: [1] -0.003 | [2] 0.424

RMI2 (UniProt Q96E14)
Sequence of UniProt Q96E14 (Q96E14 whole entry, looked up): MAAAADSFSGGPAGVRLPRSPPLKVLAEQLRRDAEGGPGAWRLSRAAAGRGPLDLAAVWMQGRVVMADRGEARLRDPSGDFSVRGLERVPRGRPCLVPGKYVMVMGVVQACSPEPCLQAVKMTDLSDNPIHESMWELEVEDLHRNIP
inactive: [3] -0.146 | [4] -0.074 | [5] 0.265 | [6] 0.007 | [7] -0.054 | [8] -0.021

SCNM1 (UniProt Q9BWG6)
Sequence of UniProt Q9BWG6 (Q9BWG6 whole entry, looked up): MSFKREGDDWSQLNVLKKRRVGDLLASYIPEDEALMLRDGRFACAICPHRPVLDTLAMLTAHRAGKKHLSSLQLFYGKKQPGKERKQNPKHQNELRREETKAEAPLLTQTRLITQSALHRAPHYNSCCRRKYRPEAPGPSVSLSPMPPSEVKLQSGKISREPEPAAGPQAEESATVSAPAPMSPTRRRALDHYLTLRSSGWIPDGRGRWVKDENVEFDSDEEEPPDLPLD
inactive: [9] -0.005 | [3] 0.035 | [4] 0.117 | [6] 0.127 | [7] 0.115 | [8] -0.311 | [1] 0.035 | [10] 0.15 | [2] 0.114

SAP30 (UniProt O75446)
Sequence of UniProt O75446 (O75446 whole entry, looked up): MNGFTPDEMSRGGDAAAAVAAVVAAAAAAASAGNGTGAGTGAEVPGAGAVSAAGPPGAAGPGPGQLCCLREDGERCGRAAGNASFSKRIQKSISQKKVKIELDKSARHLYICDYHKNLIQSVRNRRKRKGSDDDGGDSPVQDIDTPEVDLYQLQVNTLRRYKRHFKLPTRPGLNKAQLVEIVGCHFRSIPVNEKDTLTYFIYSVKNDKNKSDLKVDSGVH
inactive: [9] -0.022 | [5] -0.028 | [6] 0.089 | [7] -0.007 | [8] 0.053 | [1] 0.044 | [10] 0.087 | [2] -0.285

SELENOK (UniProt Q9Y6D0)
Sequence of UniProt Q9Y6D0 (Q9Y6D0 whole entry, looked up): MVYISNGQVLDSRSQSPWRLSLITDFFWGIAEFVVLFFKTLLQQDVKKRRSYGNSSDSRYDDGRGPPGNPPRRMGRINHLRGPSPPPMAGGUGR
inactive: [9] -0.169 | [5] 0.123 | [6] -0.001 | [1] -0.018 | [10] -0.025 | [2] 0.006

RNF170 (UniProt Q96K19)
Sequence of UniProt Q96K19 (Q96K19 whole entry, looked up): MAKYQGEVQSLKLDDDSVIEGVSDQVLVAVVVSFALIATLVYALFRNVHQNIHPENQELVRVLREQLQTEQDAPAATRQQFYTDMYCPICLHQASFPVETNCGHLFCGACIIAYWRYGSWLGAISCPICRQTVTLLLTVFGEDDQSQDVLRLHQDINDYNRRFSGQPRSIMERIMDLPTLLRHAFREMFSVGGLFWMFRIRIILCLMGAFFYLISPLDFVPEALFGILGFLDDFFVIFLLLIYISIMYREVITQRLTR
inactive: [9] 0.371 | [4] -0.137 | [5] 0.027 | [6] -0.067 | [1] 0.055 | [10] 0.07 | [2] 0.037

RNF24 isoform 2 (UniProt Q9Y225)
Sequence of UniProt Q9Y225 (Q9Y225 whole entry, looked up): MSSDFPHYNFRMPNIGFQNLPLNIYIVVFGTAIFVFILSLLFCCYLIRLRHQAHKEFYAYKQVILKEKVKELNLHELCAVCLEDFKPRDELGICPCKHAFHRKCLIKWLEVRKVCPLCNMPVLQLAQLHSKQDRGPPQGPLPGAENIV
inactive: [9] 0.079 | [4] 0.003 | [1] -0.113 | [2] -0.108

RETREG2 (UniProt Q8NC44)
Sequence of UniProt Q8NC44 (Q8NC44 whole entry, looked up): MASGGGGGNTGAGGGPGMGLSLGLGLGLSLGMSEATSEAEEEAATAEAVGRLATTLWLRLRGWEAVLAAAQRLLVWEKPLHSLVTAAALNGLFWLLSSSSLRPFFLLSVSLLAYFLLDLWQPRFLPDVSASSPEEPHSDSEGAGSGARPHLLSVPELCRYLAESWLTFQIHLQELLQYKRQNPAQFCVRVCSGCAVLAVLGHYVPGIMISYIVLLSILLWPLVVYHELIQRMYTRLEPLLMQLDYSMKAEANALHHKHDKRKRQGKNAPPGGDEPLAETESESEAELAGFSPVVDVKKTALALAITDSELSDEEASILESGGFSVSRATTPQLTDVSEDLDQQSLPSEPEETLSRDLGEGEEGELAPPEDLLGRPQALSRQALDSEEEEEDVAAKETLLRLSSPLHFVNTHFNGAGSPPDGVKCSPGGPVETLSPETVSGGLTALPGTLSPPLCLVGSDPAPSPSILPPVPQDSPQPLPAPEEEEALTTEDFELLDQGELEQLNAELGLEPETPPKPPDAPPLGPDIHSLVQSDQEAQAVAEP
inactive: [9] -0.069 | [3] -0.025 | [4] 0 | [5] -0.12 | [7] -0.002 | [8] -0.096 | [1] -0.029 | [10] -0.007 | [2] -0.058

SERAC1 (UniProt Q96JX3)
Sequence of UniProt Q96JX3 (Q96JX3 whole entry, looked up): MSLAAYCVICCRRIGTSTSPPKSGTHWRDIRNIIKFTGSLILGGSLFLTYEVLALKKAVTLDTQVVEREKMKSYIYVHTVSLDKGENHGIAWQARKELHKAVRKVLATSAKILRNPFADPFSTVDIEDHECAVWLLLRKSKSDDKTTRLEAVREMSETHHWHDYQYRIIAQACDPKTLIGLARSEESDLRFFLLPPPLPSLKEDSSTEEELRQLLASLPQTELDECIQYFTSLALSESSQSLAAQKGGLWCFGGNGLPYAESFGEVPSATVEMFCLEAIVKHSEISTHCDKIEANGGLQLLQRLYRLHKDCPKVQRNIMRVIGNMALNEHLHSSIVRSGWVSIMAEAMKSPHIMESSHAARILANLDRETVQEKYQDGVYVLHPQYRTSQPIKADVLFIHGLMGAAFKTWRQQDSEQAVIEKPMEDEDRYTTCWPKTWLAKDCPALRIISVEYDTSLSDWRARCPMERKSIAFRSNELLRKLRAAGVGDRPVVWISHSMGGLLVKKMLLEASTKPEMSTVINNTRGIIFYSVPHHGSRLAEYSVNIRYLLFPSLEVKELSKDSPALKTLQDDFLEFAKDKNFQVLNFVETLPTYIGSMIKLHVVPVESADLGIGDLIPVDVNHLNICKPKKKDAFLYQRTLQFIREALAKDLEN
inactive: [9] 0.048 | [4] -0.024 | [6] 0.149 | [7] -0.051 | [8] -0.003 | [1] -0.412 | [2] -0.165

RHBDD1 (UniProt Q8TEB9)
Sequence of UniProt Q8TEB9 (Q8TEB9 whole entry, looked up): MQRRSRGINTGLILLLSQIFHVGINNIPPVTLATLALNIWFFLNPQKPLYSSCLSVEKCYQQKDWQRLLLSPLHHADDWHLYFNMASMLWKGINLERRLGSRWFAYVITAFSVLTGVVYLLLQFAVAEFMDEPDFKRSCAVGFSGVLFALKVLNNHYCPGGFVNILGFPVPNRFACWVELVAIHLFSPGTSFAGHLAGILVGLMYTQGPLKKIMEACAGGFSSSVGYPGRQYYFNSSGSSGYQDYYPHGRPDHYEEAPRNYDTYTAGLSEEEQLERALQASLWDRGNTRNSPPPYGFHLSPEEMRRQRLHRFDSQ
inactive: [9] -0.018 | [5] 0.024 | [7] 0.063 | [8] 0.054 | [10] 0.02

RXRB isoform 3 (UniProt P28702)
Sequence of UniProt P28702 (P28702 whole entry, looked up): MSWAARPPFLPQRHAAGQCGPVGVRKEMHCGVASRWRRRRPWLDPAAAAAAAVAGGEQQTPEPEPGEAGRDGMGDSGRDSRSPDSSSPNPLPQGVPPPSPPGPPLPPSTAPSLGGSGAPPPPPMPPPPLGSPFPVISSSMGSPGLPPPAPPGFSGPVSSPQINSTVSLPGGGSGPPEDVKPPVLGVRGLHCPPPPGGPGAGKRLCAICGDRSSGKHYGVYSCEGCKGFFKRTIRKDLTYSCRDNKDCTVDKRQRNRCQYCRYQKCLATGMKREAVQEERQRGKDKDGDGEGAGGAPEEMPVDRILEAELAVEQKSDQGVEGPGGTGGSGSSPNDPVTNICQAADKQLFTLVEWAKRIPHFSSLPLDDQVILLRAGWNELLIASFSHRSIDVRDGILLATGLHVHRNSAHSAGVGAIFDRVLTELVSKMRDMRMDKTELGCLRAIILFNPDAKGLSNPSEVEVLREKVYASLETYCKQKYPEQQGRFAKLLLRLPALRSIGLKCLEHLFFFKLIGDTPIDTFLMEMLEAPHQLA
inactive: [9] 0.008 | [4] 0.126 | [5] 0.05 | [6] -0.003 | [7] 0.066 | [8] -0.042 | [1] -0.044 | [10] 0.073 | [2] 0.047

RXRA (UniProt P19793)
Sequence of UniProt P19793 (P19793 whole entry, looked up): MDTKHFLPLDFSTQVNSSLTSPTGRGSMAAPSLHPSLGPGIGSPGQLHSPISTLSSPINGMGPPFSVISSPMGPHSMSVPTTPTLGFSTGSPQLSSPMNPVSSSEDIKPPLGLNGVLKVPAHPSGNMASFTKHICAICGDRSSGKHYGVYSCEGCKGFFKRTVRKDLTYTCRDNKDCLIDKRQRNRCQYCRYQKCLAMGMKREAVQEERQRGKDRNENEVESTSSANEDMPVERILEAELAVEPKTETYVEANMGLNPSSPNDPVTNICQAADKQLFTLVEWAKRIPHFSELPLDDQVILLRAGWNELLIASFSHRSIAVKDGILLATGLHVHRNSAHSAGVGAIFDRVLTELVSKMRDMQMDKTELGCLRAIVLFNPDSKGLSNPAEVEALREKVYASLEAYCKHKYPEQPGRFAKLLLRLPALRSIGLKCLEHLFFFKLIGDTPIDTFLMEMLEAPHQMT
inactive: [9] -0.019 | [3] 0.138 | [4] -0.06 | [6] 0.072 | [1] -0.117 | [10] 0.018 | [2] 0.043

S100A6 (UniProt P06703)
inactive: [9] 0.084 | [3] -0.044 | [4] 0.018 | [5] -0.017 | [6] -0.126 | [7] -0.173 | [8] 0.023 | [10] -0.038
